Measurements published in PubChem BioAssay.

Biological target: Follistatin (Homo sapiens) (UniProt P19883)
Assay: follistatin binders on small-molecule microarrays, primary screen, biochemical, small-molecule microarray, 635/667 nm fluorescence (AID 1132)
Conditions: FST binding, 635 nm fluorescence, higher = more signal

Follistatin (Homo sapiens), sequence (P19883 whole entry, looked up): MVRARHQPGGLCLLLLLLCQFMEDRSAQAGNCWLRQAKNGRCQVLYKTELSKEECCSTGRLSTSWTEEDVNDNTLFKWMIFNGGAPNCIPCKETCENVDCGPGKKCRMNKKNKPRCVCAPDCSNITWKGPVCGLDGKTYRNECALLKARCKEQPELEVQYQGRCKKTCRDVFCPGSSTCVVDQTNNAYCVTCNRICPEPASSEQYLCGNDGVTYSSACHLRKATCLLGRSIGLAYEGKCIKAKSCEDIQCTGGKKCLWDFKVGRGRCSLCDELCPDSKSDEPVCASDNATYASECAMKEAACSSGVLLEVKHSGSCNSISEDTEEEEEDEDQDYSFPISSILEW

SMILES | composite z-score
COCCOC(=O)N1C(=O)[C@@]2(c3cc(C#CCCO)ccc31)[C@H](c1ccc(OCCO)cc1)N1[C@H](c3ccccc3)[C@H](c3ccccc3)OC(=O)[C@H]1[C@@H]2C(=O)N1CCCCCCC1 | 1.46
CCN(CC)c1ccc(N2CC=CC34O[C@@H]5C=CCCOC(=O)C5[C@H]3C(=O)N(C(C)CO)[C@@H]4C2=O)cc1 (stereo partly drawn) | 0.461
CC(C)=CCCC(C)=CC(O)C1C=CC2C(=O)NC(=O)C2N1Nc1ccc(Cl)cc1Cl (stereo not drawn) | 1.29
COC(=O)[C@@]1(Cc2ccc(F)cc2)[C@H]2c3cc(C(=O)N(C)C)n(CCc4ccc(O)c(O)c4)c3C[C@H]2CN1C(=O)c1ccccc1 | -0.123
N#Cc1ccc(-c2cccc(=O)o2)cc1 | 0.268
COC(=O)[C@@]1(Cc2ccccc2)[C@H]2c3cc(C(=O)N(C)C)n(CCO)c3C[C@H]2CN1C(=O)c1ccccc1 | -0.535
C=CCOC(=O)[C@H]1[C@@H]2C(=O)O[C@@H](c3ccccc3)[C@@H](c3ccccc3)N2[C@@H](c2ccc(OCCOC(=O)[C@@H]3C[C@@H]4C(=O)N[C@@H](CCCC[N+](C)(C)C)C(=O)N4[C@@H]3c3ccc(O)cc3)cc2)[C@]12C(=O)Nc1ccc(I)cc12 | 1.32

Biological target: Fibroblast growth factor 2 (Homo sapiens) (UniProt P09038)
Assay: FGF2 binders on small-molecule microarrays, primary screen, biochemical, small-molecule microarray, 635/667 nm fluorescence (AID 1133)
Conditions: small-molecule microarray binding, FGF2, fluorescence 635/667; higher = more signal

Fibroblast growth factor 2 (Homo sapiens), sequence (P09038 whole entry, looked up): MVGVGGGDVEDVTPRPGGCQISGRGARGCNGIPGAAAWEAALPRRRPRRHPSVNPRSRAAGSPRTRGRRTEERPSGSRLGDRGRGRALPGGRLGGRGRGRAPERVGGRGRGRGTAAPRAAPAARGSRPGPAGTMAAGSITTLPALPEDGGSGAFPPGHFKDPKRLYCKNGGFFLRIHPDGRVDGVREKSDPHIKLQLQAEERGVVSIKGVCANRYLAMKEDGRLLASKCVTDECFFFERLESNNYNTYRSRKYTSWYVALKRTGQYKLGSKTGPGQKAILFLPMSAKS

SMILES | composite z-score
CCOC(=O)C[C@H]1[C@H](OC(=O)Cc2ccc3c(c2)OCO3)[C@@H](NC(=O)Cc2ccc(OC)cc2)c2cc(OCCCO)ccc2N1C(=O)Cc1ccc(OC)cc1 | -0.0689
COC(=O)[C@@]1(Cc2ccccc2)[C@H]2c3cc(C(=O)N4CCCC4)n(Cc4ccc(OC)c(OC)c4)c3C[C@H]2CN1C(=O)c1ccccc1 | -0.502
[N-]=[N+]=Nc1ccccc1C[C@]1(C(=O)N2CCOCC2)N=C(c2ccc(OCCCO)cc2)O[C@H]1c1ccccc1N=[N+]=[N-] | 1.79
CC(C)(C)N1CC=CC23O[C@@H]4/C=C\CCCOC(=O)C4[C@H]2C(=O)N(CCCO)[C@@H]3C1=O (stereo partly drawn) | -0.811
COc1ccc(CCNC(=O)[C@@H]2c3ccccc3C(=O)N(Cc3ccccc3OC)[C@H]2c2ccc(CO)cc2)cc1 | 1.02
NC(=O)NCC#Cc1ccc2c(c1)[C@]1(C(=O)N2)[C@H](c2ccc(OCCO)cc2)N2[C@H](c3ccccc3)[C@H](c3ccccc3)OC(=O)[C@H]2[C@@H]1C(=O)O | -0.498
COc1ccc(C(=O)Nc2ccc3c(c2)[C@@]2(O[C@H](CCO)[C@@H]([Si](C)(C)c4ccc(OC)cc4)[C@@H]2C)C(=O)N3Cc2ccccc2)cc1 | 1.45
COC(=O)C1=CC(CCCO)=CC(c2cccs2)N(Cc2cc3c(cc2Br)OCO3)C=C1C(=O)OC (stereo not drawn) | 1.43
O=C1O[C@H](c2ccccc2)[C@H](c2ccccc2)N2[C@H]1[C@@H](C(=O)O)[C@]1(C(=O)Nc3ccc(C#CCCO)cc31)[C@H]2c1ccc(OCCO)cc1 | 1.16
CCOC(=O)C[C@H]1[C@H](OC(=O)Cc2ccc3c(c2)OCO3)[C@@H](NC(=O)c2ccc3ccccc3n2)c2cc(OCCCO)ccc2N1C(=O)Cc1ccc(OC)cc1 | 0.394
O=C(NC1CC1)[C@@H]1c2ccccc2C(=O)N(Cc2cc(C(F)(F)F)cc(C(F)(F)F)c2)[C@H]1c1ccc(CO)cc1 | 0.0292
C=C(/C(=C/C[C@@H](OC(C)=O)c1cccc(OCCO)c1)c1cnc2ccccc2c1)C(C)C | 1.68
O=C1C2C=CC(C(O)c3cccs3)N(Nc3ccc([N+](=O)[O-])cc3)C2C(=O)N1c1ccccc1 (stereo not drawn) | -0.105
C[N+](C)(C)CCCC[C@@H]1NC(=O)[C@H]2C[C@@H](C(=O)NCCCCCNC(=O)CS)[C@@H](c3cccc(OCCO)c3)N2C1=O | 0.549
COCCOC(=O)N1C(=O)[C@@]2(c3cc(C#CCC(C(=O)OC)C(=O)OC)ccc31)[C@H](c1ccc(O)cc1)N1[C@H](c3ccccc3)[C@H](c3ccccc3)OC(=O)[C@H]1[C@@H]2C(=O)Nc1nc2ccccc2s1 | 1.54
COC(=O)[C@@]1(Cc2ccc(OC)cc2)[C@H]2c3cc(C(=O)N4CCCC4)n(Cc4c(CO)[nH]cc(C)c4=O)c3C[C@H]2CN1C(=O)c1ccccc1 | -0.0376
O=C1C[C@]2(c3ccc([N+](=O)[O-])cc3)C(=O)N(C3CC3)c3cc(CO)ccc3[C@H]2N1C1CCCCC1 | 0.173
C=C(COC)/C(=C/C[C@@H](OC(C)=O)c1ccccc1OCCO)c1cnc2ccccc2c1 | 1.12

SMILES | composite z-score
COCCOC(=O)N1C(=O)[C@@]2(c3cc(C#CC4(O)CCCCCC4)ccc31)[C@H](c1ccc(O)cc1)N1[C@H](c3ccccc3)[C@H](c3ccccc3)OC(=O)[C@H]1[C@@H]2C(=O)N1CCCCCCC1 | 0.608
C=CCOC(=O)[C@@H]1[C@H]2C(=O)O[C@H](c3ccccc3)[C@H](c3ccccc3)N2[C@H](c2ccc(OCCOC(=O)[C@H]3C[C@H]4C(=O)N[C@@H](CCCCN(C)C)C(=O)N4[C@H]3c3ccc(O)cc3)cc2)[C@@]12C(=O)Nc1ccc(I)cc12 | 1.37
COC(=O)C[C@H]1O[C@@]2(C[C@@H]1[Si](C)(C)C)C(=O)N(C)c1ccccc12 | 0.0172
C=CCC(OC(C)=O)[C@@H]1[C@@H](N(Cc2cc3ccccc3o2)C(=O)c2cccc3ccccc23)c2cc(OCCCO)ccc2N1C(=O)c1ccc2ccccc2n1 (stereo partly drawn) | 0.285
COC(=O)[C@@]1(Cc2ccc(OC)cc2)[C@H]2c3cc(C(=O)N4CCCC4)n(CCn4cc([N+](=O)[O-])nc4C)c3C[C@H]2CN1C(=O)c1ccccc1 | -0.322
CCCCCC1=C2CNC(CC(C)C)(C(=O)OC)C=C2C(C)C1=O (stereo not drawn) | -0.544
O=C1C=C(c2ccccc2)C(=O)C2=C1CC([C@H]1Oc3ccccc3S(=O)(=O)N3CCC[C@@H]13)=CC2 | 0.669
COCCOC(=O)N1C(=O)[C@@]2(c3cc(C#CCC(C(=O)OC)C(=O)OC)ccc31)[C@H](C(=O)Nc1nc3ccccc3s1)[C@H]1C(=O)O[C@H](c3ccccc3)[C@H](c3ccccc3)N1[C@@H]2c1ccc(O)cc1 | 1.46
C=CCC(OC(C)=O)[C@@H]1[C@@H](N(Cc2ccc(-c3cccc(C(F)(F)F)c3)o2)C(=O)c2ccc(-c3ccccc3)cc2)c2cc(OCCCO)ccc2N1C(=O)c1ccc2ccccc2c1 (stereo partly drawn) | 0.23
Cc1ccc(S[C@]2(C(=O)NCCCN(C)C)CC(=O)N(Cc3ccccc3C(F)(F)F)[C@@H]2c2ccc(CO)cc2I)cc1 | -0.635
CN(C)CCCC[C@@H]1NC(=O)[C@H]2C[C@@H](C(=O)O)[C@@H](c3ccc(O)cc3)N2C1=O | 1.83
COCCOC(=O)N1C(=O)[C@@]2(c3cc(C#CCCO)ccc31)[C@H](c1ccc(OCCO)cc1)N1[C@H](c3ccccc3)[C@H](c3ccccc3)OC(=O)[C@H]1[C@@H]2C(=O)N1CCCCCCC1 | 1.68
CCN(CC)c1ccc(N2CC=CC34O[C@@H]5C=CCCOC(=O)C5[C@H]3C(=O)N(C(C)CO)[C@@H]4C2=O)cc1 (stereo partly drawn) | -0.199
CC(C)=CCCC(C)=CC(O)C1C=CC2C(=O)NC(=O)C2N1Nc1ccc(Cl)cc1Cl (stereo not drawn) | -0.935
COC(=O)[C@@]1(Cc2ccc(F)cc2)[C@H]2c3cc(C(=O)N(C)C)n(CCc4ccc(O)c(O)c4)c3C[C@H]2CN1C(=O)c1ccccc1 | -0.72
N#Cc1ccc(-c2cccc(=O)o2)cc1 | 0.185
COC(=O)[C@@]1(Cc2ccccc2)[C@H]2c3cc(C(=O)N(C)C)n(CCO)c3C[C@H]2CN1C(=O)c1ccccc1 | -0.541
C=CCOC(=O)[C@H]1[C@@H]2C(=O)O[C@@H](c3ccccc3)[C@@H](c3ccccc3)N2[C@@H](c2ccc(OCCOC(=O)[C@@H]3C[C@@H]4C(=O)N[C@@H](CCCC[N+](C)(C)C)C(=O)N4[C@@H]3c3ccc(O)cc3)cc2)[C@]12C(=O)Nc1ccc(I)cc12 | 1.48
